Measured values reported in PubChem BioAssay (Tox21).
Values joined by “and” are separate entries in the source; they are usually repeats but may differ in a detail not shown here. Identical values can stand only once. Inconclusive results are not listed. Active and inactive are the calls of the source. Unless noted, calls come from the whole dose curve; as a rule, active = well fitted curve in the direction sought with a large enough effect in the repeat runs; inconclusive = weak or mixed curves; inactive = no such curve, though single readings can be large; an effect the other way counts as inactive or inconclusive.

What was measured:
[1] = qHTS assay to identify small molecule antagonists of the androgen receptor (AR) signaling pathway using the MDA cell line in the presence of 0.5 nM R1881 - cell viability counter screen (AID 1259242); note: nearly all actives have a fitted effect of over 45% in size
Summary of the method: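 Live-cell protease fluorescence, CellTiter-Fluor, 30 min at 37C. Cells: MDA-kb2, 3,000/well, preincubated 5 hr. Compounds plus 0.5 nM R1881 final, 16 hr, 37C, 0% CO2.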

[2] = target: Estrogen receptor (Homo sapiens) (UniProt P03372); assay: qHTS assay to identify small molecule antagonists of the estrogen receptor alpha (ER-alpha) signaling pathway using the BG1 cell line in the presence of 0.1 nM 17-beta-estradiol (AID 1259244); note: nearly all actives have a fitted effect of over 50% in size
Estrogen receptor (Homo sapiens), sequence (P03372 whole entry, looked up): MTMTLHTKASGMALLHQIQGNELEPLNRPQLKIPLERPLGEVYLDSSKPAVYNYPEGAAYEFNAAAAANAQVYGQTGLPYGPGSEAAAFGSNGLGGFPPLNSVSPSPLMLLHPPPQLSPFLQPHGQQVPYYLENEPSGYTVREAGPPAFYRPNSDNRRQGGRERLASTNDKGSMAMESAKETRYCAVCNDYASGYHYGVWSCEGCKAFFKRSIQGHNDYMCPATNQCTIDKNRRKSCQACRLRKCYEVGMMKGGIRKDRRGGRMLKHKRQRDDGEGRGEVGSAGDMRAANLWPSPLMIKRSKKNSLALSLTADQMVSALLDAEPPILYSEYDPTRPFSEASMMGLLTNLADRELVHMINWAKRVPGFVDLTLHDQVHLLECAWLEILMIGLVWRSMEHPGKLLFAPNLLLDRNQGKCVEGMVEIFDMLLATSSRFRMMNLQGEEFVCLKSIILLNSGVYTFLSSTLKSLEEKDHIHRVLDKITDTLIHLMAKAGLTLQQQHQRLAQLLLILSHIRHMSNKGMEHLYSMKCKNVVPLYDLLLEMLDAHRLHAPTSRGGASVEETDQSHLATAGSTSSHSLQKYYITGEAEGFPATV
Summary of the method: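 Luminescence after ONE-Glo (30 min, room temperature) measured ERE-luciferase activity in VM7Luc4E2 cells treated 22 h with compound and 0.1 nM final 17beta-estradiol as stimulator.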

[3] = qHTS assay to identify small molecule HDAC inhibitors (AID 1259364); note: potency is the fitted concentration of half-maximal effect;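 note: wild-type HCT-116 cells with endogenous class I/II HDAC activity; nearly all actives have a fitted effect of over 45% in size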
Summary of the method: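 HCT-116 (wild type), 1,500 cells/well, overnight; compound 2 hr 37C 5% CO2; HDAC-Glo I/II reagent 30 min RT; luminescence readout.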

[4] = qHTS assay to identify small molecule HDAC inhibitors - cell viability counter screen (AID 1259365); note: series mostly up to about 92 µM; nearly all actives have a fitted effect of over 50% in size
Summary of the method: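 After overnight seeding at 1,500 cells per well, wild-type HCT-116 cultures took up compounds in DMSO for 2hr at 37 C. Viable cell content came from luminescence with CellTiter-Glo.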

[5] = qHTS assay to identify small molecule agonists of the sonic hedgehog signaling (Shh) pathway - cell viability counter screen (AID 1259366); note: nearly all actives have a fitted effect of over 50% in size
Summary of the method: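 Same-well cytotoxicity read. Gli1-Luc reporter 3T3 cells; compounds 24hr, 37C/5% CO2; CellTiter-Fluor fluorescence.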

[6] = qHTS assay to identify small molecule antagonists of the sonic hedgehog signaling (Shh) pathway - cell viability counter screen (AID 1259367); note: nearly all actives have a fitted effect of over 55% in size
Summary of the method: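 CellTiter-Fluor signal in conditioned medium-stimulated 3T3 Gli1-Luc cells, 23 hr compound exposure, 37C.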

[7] = qHTS assay to identify small molecule agonists of the sonic hedgehog signaling (Shh) pathway (AID 1259368; calls by dose curve;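 note: NIH/3T3-derived 3T3Gli1-Luc cells carrying a stable Gli1-driven firefly luciferase reporter; series mostly up to about 92 µM; nearly all actives have a fitted effect of over 15% in size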)
Summary of the method: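 Read-out: firefly luciferase luminescence from a Gli1 response element reporter stably integrated in NIH/3T3-derived 3T3Gli1-Luc cells, measured 30 min at room temperature after reagent addition. Compound exposure lasted 24 hr at 37 C, 5% CO2.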

[8] = qHTS assay to identify small molecule antagonists of the sonic hedgehog signaling (Shh) pathway (AID 1259369; calls by dose curve; note: nearly all actives have a fitted effect of over 45% in size; note: potency is the fitted concentration of half-maximal effect)
Summary of the method: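 Luminescence readout: firefly Luc under Gli1 response element in 3T3Gli1-Luc cells (NIH/3T3 clone). Antagonist mode, stimulation by conditioned medium; compound exposure 24hr at 37 C, 5% CO2.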

[9] = qHTS assay to identify small molecule agonists of the androgen receptor (AR) signaling pathway in the presence of an antagonist - cell viability counter screen (AID 1259379);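 note: MDA-kb2 human breast cancer cells carrying an MMTV luciferase reporter; series mostly up to about 92 µM; nearly all actives have a fitted effect of over 25% in size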
Summary of the method: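 Viability counter screen: CellTiter-Fluor fluorescence, measured in the same wells as the luciferase read-out. MDA-kb2 cells, 3,000/well, with nilutamide at 3.0uM final and compounds at 15 concentrations, 16 hr at 37C, 0% CO2.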

[10] = qHTS assay to identify small molecule agonists of the estrogen receptor beta (ER-beta) signaling pathway - cell viability counter screen (AID 1259380); note: nearly all actives have a fitted effect of over 30% in size; note: potency is the fitted concentration of half-maximal effect
Summary of the method: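 Luminescence read-out (CellTiter-Glo, 30 min, room temp) taken in the same wells as the beta-lactamase reporter assay; ER-beta-UAS-bla HEK293T cells exposed to DMSO-dissolved compounds for 16 hr at 37C in 2% charcoal-stripped FBS medium.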

[11] = target: Estrogen receptor (Homo sapiens) (UniProt P03372); assay: qHTS assay to identify small molecule agonists of the estrogen receptor alpha (ER-alpha) signaling pathway in the presence of an antagonist (AID 1259383; calls by dose curve; note: top concentration of the series differs between compounds; nearly all actives have a fitted effect of over 15% in size)
Summary of the method: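 Luciferase luminescence (ONE-Glo, 30min at room temperature) measured in VM7Luc4E2 cells after 22hr compound exposure at 15 concentrations, with 10.0nM ICI-182,780 final present; cells express endogenous ER-alpha and carry four EREs upstream of luciferase.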

[12] = qHTS assay to identify small molecule agonists or antagonists of the thyroid stimulating hormone receptor (TSHR) signaling pathway - wild type cell line counter screen (AID 1259384; calls by dose curve)
Summary of the method: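 Counter screen in untransfected Hek293: compounds (15-point titration, triplicate) plus phosphodiesterase inhibitor Ro20-1724 added after 18 h plating; 30 min RT. Intracellular cAMP via competitive d2/cryptate immunoassay, 1 h incubation.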

[13] = qHTS assay to identify small molecule agonists of the estrogen receptor alpha (ER-alpha) signaling pathway in the presence of an antagonist - cell viability counter screen (AID 1259386);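 note: series mostly up to about 92 µM; cells exposed to compounds for 22 h at 37 °C before the viability read; nearly all actives have a fitted effect of over 30% in size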
Summary of the method: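 Read-out: CellTiter-Fluor fluorescence after 1hr reagent incubation, measured in the same wells as the luciferase readout. VM7Luc4E2 cells were exposed to 15 compound concentrations with 10.0nM ICI-182,780 for 22hr at 37C.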

[14] = target: Progesterone receptor (Homo sapiens) (UniProt P06401); assay: qHTS assay to identify small molecule agonists of the progesterone receptor (PR) signaling pathway (AID 1346784; calls by dose curve; note: nearly all actives have a fitted effect of over 30% in size)
Progesterone receptor (Homo sapiens), sequence (P06401 whole entry, looked up): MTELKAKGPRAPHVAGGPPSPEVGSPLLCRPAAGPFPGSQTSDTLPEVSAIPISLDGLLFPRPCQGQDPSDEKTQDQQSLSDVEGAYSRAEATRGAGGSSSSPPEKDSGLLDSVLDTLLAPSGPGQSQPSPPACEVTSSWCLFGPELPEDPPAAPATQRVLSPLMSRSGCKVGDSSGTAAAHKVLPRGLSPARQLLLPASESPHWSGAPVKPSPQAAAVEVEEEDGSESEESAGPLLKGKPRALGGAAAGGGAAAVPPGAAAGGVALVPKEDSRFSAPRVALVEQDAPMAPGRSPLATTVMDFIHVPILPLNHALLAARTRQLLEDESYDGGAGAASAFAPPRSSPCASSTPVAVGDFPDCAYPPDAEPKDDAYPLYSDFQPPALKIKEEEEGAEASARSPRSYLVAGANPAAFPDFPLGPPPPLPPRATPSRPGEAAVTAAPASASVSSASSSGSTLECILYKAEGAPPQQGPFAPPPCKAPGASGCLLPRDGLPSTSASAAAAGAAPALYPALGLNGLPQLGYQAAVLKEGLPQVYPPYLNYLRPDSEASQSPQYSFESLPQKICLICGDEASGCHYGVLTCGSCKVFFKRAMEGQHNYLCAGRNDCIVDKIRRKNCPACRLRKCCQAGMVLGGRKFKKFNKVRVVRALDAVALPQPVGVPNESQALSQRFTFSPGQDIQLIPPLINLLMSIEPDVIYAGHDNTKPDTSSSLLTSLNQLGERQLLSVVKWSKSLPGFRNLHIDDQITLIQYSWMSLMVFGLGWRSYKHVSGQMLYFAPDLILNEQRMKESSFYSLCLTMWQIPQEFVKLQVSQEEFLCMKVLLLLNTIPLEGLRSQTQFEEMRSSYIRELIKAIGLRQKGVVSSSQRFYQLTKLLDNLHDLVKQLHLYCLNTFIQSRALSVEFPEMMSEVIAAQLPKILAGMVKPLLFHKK
Summary of the method: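 Compounds were tested for PR agonism in HEK 293T cells bearing a beta-lactamase gene under UAS control. Treatment lasted 16 hr at 37C; signal came from fluorescence of a FRET substrate.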

[15] = target: Estrogen receptor beta (Homo sapiens) (UniProt Q92731); assay: qHTS assay to identify small molecule agonists of the estrogen receptor beta (ER-beta) signaling pathway (AID 1259377; active = well fitted activation curve with a large enough effect in the signal ratio in the repeat runs, not every such curve was filed as active; the % refers to the signal ratio)
Estrogen receptor beta (Homo sapiens), sequence (Q92731 whole entry, looked up): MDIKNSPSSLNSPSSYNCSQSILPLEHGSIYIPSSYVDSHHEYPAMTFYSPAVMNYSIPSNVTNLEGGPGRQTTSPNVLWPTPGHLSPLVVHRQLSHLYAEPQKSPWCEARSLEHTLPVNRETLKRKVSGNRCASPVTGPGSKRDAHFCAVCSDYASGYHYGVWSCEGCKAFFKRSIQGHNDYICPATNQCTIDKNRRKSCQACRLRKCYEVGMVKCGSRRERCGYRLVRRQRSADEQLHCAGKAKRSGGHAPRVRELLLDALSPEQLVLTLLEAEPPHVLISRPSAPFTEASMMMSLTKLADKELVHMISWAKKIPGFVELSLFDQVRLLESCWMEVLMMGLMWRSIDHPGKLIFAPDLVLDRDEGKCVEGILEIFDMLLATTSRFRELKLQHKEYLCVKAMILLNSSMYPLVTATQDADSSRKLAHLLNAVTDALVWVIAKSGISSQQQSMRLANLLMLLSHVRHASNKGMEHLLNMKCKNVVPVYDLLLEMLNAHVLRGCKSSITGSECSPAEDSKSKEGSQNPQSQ
Summary of the method: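 Read-out: beta-lactamase FRET fluorescence. Cell line: ER-beta-UAS-bla HEK293T in 2% charcoal-stripped FBS. Exposure: 16 hr at 37C. Substrate step: 2 h at room temperature.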

[16] = target: Estrogen receptor beta (Homo sapiens) (UniProt Q92731); assay: qHTS assay to identify small molecule antagonists of the estrogen receptor beta (ER-beta) signaling pathway (AID 1259378; active = well fitted inhibition curve with a large enough effect in the signal ratio in the repeat runs, not every such curve was filed as active; the % refers to the signal ratio)
Summary of the method: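 Antagonist mode: compounds added to beta-lactamase reporter HEK293T ER-beta-UAS cells stimulated with E2 (1nM final), 16 hr at 37C. LiveBLAzer B/G FRET substrate, 2 hours room temperature, fluorescence read-out.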

[17] = qHTS assay to identify small molecule antagonists of the estrogen receptor beta (ER-beta) signaling pathway - cell viability counter screen (AID 1259382); note: nearly all actives have a fitted effect of over 55% in size; note: potency is the fitted concentration of half-maximal effect
Summary of the method: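 Luminescent ATP read-out (CellTiter-Glo, 30 min, RT) taken in the same wells as the bla reporter assay. HEK293T ER-beta-UAS-bla cells in 2% charcoal-stripped FBS were exposed to compounds with 1nM E2 for 16 hr at 37C.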

[18] = target: Thyrotropin receptor (Homo sapiens) (UniProt P16473); assay: qHTS assay to identify small molecule antagonists of the thyroid stimulating hormone receptor (TSHR) signaling pathway (AID 1259385; calls by dose curve; note: nearly all actives have a fitted effect of over 20% in size)
Thyrotropin receptor (Homo sapiens), sequence (P16473 whole entry, looked up): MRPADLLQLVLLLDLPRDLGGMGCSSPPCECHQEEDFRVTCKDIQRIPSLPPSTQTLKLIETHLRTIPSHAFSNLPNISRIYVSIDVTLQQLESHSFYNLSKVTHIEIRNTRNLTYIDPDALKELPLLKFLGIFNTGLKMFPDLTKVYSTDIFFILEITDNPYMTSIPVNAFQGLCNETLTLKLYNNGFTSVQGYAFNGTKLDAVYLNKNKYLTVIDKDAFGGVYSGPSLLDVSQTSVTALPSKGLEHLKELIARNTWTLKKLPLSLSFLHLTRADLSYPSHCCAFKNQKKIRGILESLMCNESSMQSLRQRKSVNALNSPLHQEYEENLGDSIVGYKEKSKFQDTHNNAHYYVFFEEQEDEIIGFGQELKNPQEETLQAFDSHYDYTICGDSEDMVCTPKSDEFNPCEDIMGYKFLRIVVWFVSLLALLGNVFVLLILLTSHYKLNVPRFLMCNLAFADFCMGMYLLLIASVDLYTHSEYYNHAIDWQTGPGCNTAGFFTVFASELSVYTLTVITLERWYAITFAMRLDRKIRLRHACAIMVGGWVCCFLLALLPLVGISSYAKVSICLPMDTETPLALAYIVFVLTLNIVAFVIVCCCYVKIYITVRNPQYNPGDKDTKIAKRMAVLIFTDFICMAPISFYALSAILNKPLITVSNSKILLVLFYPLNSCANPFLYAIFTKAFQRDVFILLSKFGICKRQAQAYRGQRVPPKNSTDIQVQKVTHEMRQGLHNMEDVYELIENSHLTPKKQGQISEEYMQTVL
Summary of the method: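 Antagonist mode: compound-treated TSHR-expressing HEK293 cells were stimulated with 1.5 ng/mL TSH (final) in presence of Ro20-1724 for 30 min at RT. HTRF cAMP detection after 1 h; each compound tested at 15 concentrations, triplicate.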

[19] = target: Androgen receptor (Homo sapiens) (UniProt P10275); assay: qHTS assay to identify small molecule agonists of the androgen receptor (AR) signaling pathway in the presence of an antagonist (AID 1259381; calls by dose curve; note: nearly all actives have a fitted effect of over 15% in size)
Androgen receptor (Homo sapiens), sequence (P10275 whole entry, looked up): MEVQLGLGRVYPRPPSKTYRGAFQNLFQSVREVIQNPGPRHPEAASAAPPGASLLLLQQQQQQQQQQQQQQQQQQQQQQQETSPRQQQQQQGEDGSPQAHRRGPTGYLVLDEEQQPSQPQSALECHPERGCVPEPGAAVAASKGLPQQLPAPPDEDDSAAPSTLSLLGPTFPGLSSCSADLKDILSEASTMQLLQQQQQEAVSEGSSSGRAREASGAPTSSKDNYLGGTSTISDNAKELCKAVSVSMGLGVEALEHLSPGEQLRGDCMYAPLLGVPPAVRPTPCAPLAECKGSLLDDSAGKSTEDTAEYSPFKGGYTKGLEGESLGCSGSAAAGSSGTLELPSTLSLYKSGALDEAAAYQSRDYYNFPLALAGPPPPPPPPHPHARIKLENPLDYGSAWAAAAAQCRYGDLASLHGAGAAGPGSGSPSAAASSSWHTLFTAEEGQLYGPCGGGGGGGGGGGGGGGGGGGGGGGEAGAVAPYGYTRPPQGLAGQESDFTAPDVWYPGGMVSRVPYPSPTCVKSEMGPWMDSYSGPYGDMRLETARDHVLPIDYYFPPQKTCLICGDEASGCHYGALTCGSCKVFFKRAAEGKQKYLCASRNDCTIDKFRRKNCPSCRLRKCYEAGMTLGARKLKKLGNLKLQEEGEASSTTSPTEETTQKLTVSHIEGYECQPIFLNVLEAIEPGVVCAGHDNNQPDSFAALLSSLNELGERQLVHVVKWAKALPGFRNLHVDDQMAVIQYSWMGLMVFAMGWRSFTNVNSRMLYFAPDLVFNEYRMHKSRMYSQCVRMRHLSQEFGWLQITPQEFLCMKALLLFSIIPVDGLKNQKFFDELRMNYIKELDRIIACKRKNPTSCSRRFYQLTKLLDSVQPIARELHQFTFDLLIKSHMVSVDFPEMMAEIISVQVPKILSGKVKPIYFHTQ
Summary of the method: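 Luciferase read-out (ONE-Glo, 30min room temperature) in MDA-kb2 MMTV-reporter cells; agonist mode run in presence of AR antagonist nilutamide, 3.0uM final. Compounds tested as 15-point series, 16hr exposure at 37C, 0% CO2.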

Measured: Potency

CCCBr
inactive: [1] | [2] | [3] | [4] | [5] | [6] | [7] | [8] | [9] | [10] | [11] | [12] | [13] | [14]

CCCN(CCC)c1c([N+](=O)[O-])cc(C(C)C)cc1[N+](=O)[O-]
inactive: [1] | [2] | [3] | [4] | [5] | [6] | [7] | [8] | [15] | [16] | [9] | [10] | [17] | [11] | [12] | [18] | [13] | [14]

COc1ccc(C(O)(c2cncnc2)C2CC2)cc1 (stereo not drawn)
inactive: [1] | [2] | [3] | [4] | [5] | [6] | [7] | [8] | [15] | [16] | [9] | [10] | [17] | [11] | [12] | [18] | [13] | [14]

CC(C)c1ccc(OP(=O)(Oc2ccc(C(C)C)cc2)Oc2ccc(C(C)C)cc2)cc1
inactive: [1] | [2] | [3] | [4] | [5] | [6] | [7] | [9] | [11] | [12] | [18] | [13] | [14]
active: [8] 13.8 µM and 12.2 µM and 15.3 µM | [10] 21.8 µM and 27.3 µM and 21.7 µM | [17] 27.5 µM and 30.6 µM

CC(Oc1cc(Cl)c(Cl)cc1Cl)C(=O)O (stereo not drawn)
inactive: [1] | [2] | [3] | [4] | [5] | [6] | [7] | [8] | [15] | [9] | [11] | [12] | [18] | [13]

Cc1cnc(C2=NC(C)(C(C)C)C(=O)N2)c(C(=O)O)c1 (stereo not drawn)
inactive: [1] | [2] | [3] | [4] | [5] | [7] | [8] | [15] | [16] | [9] | [10] | [19] | [17] | [11] | [12] | [18] | [13] | [14]

C[C@H]1O[C@H](OC2[C@@H](O)[C@@H](O)C(O)[C@H](O)[C@H]2O)[C@@H](N)C[C@@H]1N=C(N)C(=O)O (stereo partly drawn)
inactive: [1] | [2] | [3] | [4] | [5] | [6] | [7] | [8] | [15] | [16] | [9] | [17] | [11] | [12] | [18] | [13] | [14]

O=C(O)c1cc(I)cc(I)c1I
inactive: [1] | [2] | [3] | [4] | [5] | [6] | [7] | [8] | [9] | [10] | [17] | [11] | [12] | [18] | [13]

C=C(C)C(=O)OCCCCOC(=O)C(=C)C
inactive: [1] | [2] | [3] | [4] | [5] | [6] | [7] | [8] | [15] | [16] | [9] | [17] | [11] | [12] | [13] | [14]

C1CCNCC1
inactive: [1] | [2] | [3] | [4] | [5] | [6] | [7] | [8] | [15] | [16] | [9] | [11] | [12] | [18] | [13]

O=[N+]([O-])c1cc(Cl)c(Cl)cc1Cl
inactive: [1] | [2] | [3] | [4] | [5] | [6] | [7] | [8] | [15] | [16] | [10] | [17] | [11] | [13] | [14]

FC(Cl)(Cl)C(F)(Cl)Cl
inactive: [1] | [2] | [3] | [4] | [5] | [6] | [7] | [8] | [9] | [10] | [17] | [11] | [12] | [18] | [13] | [14]

Nc1ccc2c(c1)Cc1ccccc1-2
inactive: [1] | [2] | [3] | [4] | [5] | [6] | [7] | [8] | [16] | [9] | [10] | [17] | [11] | [13]

CON(C)C(=O)Nc1ccc(Cl)cc1
inactive: [1] | [2] | [4] | [5] | [6] | [7] | [15] | [16] | [9] | [10] | [17] | [11] | [12] | [18] | [13] | [14]
active: [3] 27.3 µM

CCSCc1ccccc1OC(=O)NC
inactive: [1] | [2] | [3] | [4] | [5] | [6] | [7] | [8] | [15] | [9] | [17] | [11] | [12] | [18] | [13] | [14]

C=CCc1ccccc1O
inactive: [1] | [2] | [3] | [4] | [5] | [6] | [7] | [8] | [15] | [16] | [9] | [11] | [13] | [14]
